AmpC inh detg: inhibitors of E. coli AmpC beta-lactamase with detergent. AmpC hydrolysis of nitrocefin, absorbance 480 nm, 0.01% Triton. Potency, µM (titrated, usually from 114 µM), for inactives: top-dose activity change, negative = inhibition, actives largely listed as inhibitors. 370,000 compounds, 0.041% hits;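 note: potency is the fitted concentration of half-maximal effect; 0% = no-compound wells and -100% = no-enzyme wells; nearly all actives have a fitted effect of over 25% in size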
Target sequence (P00811 whole entry, looked up): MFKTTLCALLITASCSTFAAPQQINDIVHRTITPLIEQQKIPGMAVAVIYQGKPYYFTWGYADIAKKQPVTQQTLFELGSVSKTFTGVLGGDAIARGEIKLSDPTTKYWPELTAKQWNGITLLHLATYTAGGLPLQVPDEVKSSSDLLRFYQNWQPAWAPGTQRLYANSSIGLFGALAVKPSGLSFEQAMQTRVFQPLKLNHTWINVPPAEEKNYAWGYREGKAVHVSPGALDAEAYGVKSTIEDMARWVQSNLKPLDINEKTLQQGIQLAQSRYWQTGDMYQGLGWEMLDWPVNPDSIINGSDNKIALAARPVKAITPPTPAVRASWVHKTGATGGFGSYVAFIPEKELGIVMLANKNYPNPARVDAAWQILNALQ
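20 mM phosphate pH 7.0 + 0.01% (detergent screen) or 0.0001% Triton X-100; 5.3 nM AmpC reagent; cpd preinc 15 min RT; nitrocefin (800 uM stock) to start; A480 q20 s × 4 min; Activity was normalised to no-enzyme and no-compound control wells.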
AmpC no deterg: inhibitors of E. coli AmpC beta-lactamase without detergent; P00811; AmpC nitrocefin hydrolysis, absorbance 480 nm, 0.0001% Triton; Potency, µM (series often up to 57.1 µM), inactives show at the highest dose activity change, negative = inhibition, most hits filed as inhibitors; 330,000 compounds, 0.52% hits;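 note: potency is the fitted concentration of half-maximal effect; plate controls were no compound for no effect and no enzyme for full effect; nearly all actives have a fitted effect of over 20% in size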
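AmpC (5.3 nM in the dispensed reagent) in 20 mM phosphate pH 7.0 with 0.01% (detergent screen) or 0.0001% Triton X-100 was preincubated with compounds for 15 min at room temperature. Nitrocefin was then added from an 800 uM solution, and hydrolysis was followed at 480 nm.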
FMDV inh: antivirals against foot and mouth disease virus; Potency, µM (highest dose often 57.9 µM), without a hit: top-dose activity change, negative = inhibition, hits mostly inhibitors; FMDV antiviral cell-based qHTS; 410,000 compounds, 1.2% hits; calls by dose curve; tested in HEK293T cells; note: read-out not given here; potency is the fitted concentration of half-maximal effect; nearly all actives have a fitted effect of over 45% in size
HCV inhibitor: HCV inhibition; Huh7.5.1 HCVcc-Cre infection, luciferase reporter, 44 h; Potency, µM (highest dose often 41.8 µM), without a hit: top-dose activity change, negative = inhibition, usual class: inhibitors; 340,000 compounds, 3.4% hits; AID 651820; note: potency is the fitted concentration of half-maximal effect
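After 44 h co-culture of compound, cells and HCVcc-Cre (~0.5 moi), substrate is added for 15 min at room temperature and luciferase measured over 15 sec. Cells were seeded at 1,000/well and pre-cultured 4 h.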
HCMV antiviral: blocks human cytomegalovirus replication; HFF cells, HCMV-luciferase reporter, 72 h; active compounds read low; activity change, negative = inhibition, % at 57.5 µM; 410,000 compounds, 4.5% hits; AID 1259415; in the data active = activity change below about -60%; inconclusive = no clear call, values can overlap the other calls; inactive = above about -39%
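Two compound doses tested in HFFs infected with HCMV-luciferase, MOI 1 PFU/cell, 72 h at 37C. Lysate luminescence read with OneGlo; data normalized against buffer-only and 10uM Salinomycin inhibitor controls.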
Active calls of the source: *; u = inconclusive; x = no result shown. Rows were chosen to be rich in hits. Some 7.3% of all compounds tested hit in one or more screens of this group. Unless noted, calls come from the whole dose curve; as a rule, active = well fitted curve in the direction sought with a large enough effect; inconclusive = small, poorly fitted or top-dose-only effect, or another doubt; inactive = no such curve, though single readings can be large; an effect the other way counts as inactive or inconclusive. Unless noted, % is set by controls: 0 for no effect and ±100 for the full control effect.

SMILES	AmpC inh detg	AmpC no deterg	FMDV inh	HCV inhibitor	HCMV antiviral
CCCS(=O)(=O)c1ncc(Cl)c(C(=O)N(Cc2ccccc2)Cc2ccco2)n1	-9%	x	16µM*	x	-98*
COc1ccc(C(CCNCc2ccccc2)c2ccc(F)cc2)cc1 (stereo not drawn)	-16%	1%	28%	6.3µM*	-29
O=C(Cc1cccc2ccccc12)NCCOc1ccccc1F	-4%	-10%	-2%	0%	-63*
COC(=O)c1cccnc1-n1c(=O)c2cccnc2n(Cc2cccc([N+](=O)[O-])c2)c1=O	7%	22%	-16%	-4%	-86*
C=CCNc1nc(-c2ccc(Cl)cc2)cs1	u	-22%	13%	u	13
COc1cc(NC(=O)COC(=O)c2[nH]c(C)c(C(C)=O)c2C)cc(OC)c1	x	-45%	u	10µM*	u
CCOC(=O)c1c(C)[nH]c(C)c1S(=O)(=O)NCCc1cccs1	-1%	-25%	108%	-8%	13
COc1ccc(/C=C2/Sc3ccc(C(=O)N4CCOCC4)cc3NC2=O)cc1OC	-4%	14%	2%	-5%	-69*
CC(=O)NCCOc1cccc2ccccc12	u	27%	32%	u	91
CCCCCc1cc(O)c2c(C)cc(=O)oc2c1	-2%	-28%	0%	11µM*	-105*
O=C(c1ccco1)N1CCN(C(=O)c2ccco2)C1=S	x	x	32µM*	u	57
O=C(O)c1ccccc1C(=O)Nc1nc(-c2ccc3ccccc3c2)cs1	-4%	-40%	33%	u	-21
O=[N+]([O-])c1c(Nc2ccccc2O)cc(Cl)c2nonc12	-17%	32µM*	10µM*	11µM*	-97*
Cc1ccc(C(=O)O/N=C(\N)c2ccccn2)c(C)c1	2%	-2%	0.89µM*	u	-69*
CCN(CC)S(=O)(=O)c1ccc(-c2nnc(SCC(=O)N3c4ccccc4CC3C)n2CC)cc1 (stereo not drawn)	-8%	-10%	20µM*	u	u
CN(C)C(=O)CCc1ccc2c3c([nH]c2c1)[C@]1(CCC2CCCC2)[C@@H](C(=O)N2CCOCC2)C[C@H](CC(=O)NCC24CC5CC(CC(C5)C2)C4)C(=O)N1CC3	x	-8%	u	-2%	-14
COc1cc(Nc2cc3[nH]c(-c4ccccc4)cc3cn2)cc(C(F)(F)F)c1	x	x	x	x	-11
COc1nc(Nc2ccc([N+](=O)[O-])cc2)nc(NC2CCCCC2)n1	11%	-36%	-13%	u	-6
Cc1cc(Cl)ccc1OC(C)C(=O)O (stereo not drawn)	u	-26%	-16%	23%	147
CC(=O)Nc1ccc2c(c1)C(=O)c1ccccc1C2=O	-11%	-22%	57%	10µM*	34
CCCCN1CCCCC1(C)C(=O)NCc1cccc(OC)c1 (stereo not drawn)	x	x	-19%	x	-1
Cc1ccc(-c2nc(CN(C)Cc3cccc4cnccc34)c(C)o2)s1	1%	83%	u	u	-67*
COc1ccc2occ(CC(=O)Nc3ccc(S(=O)(=O)Nc4nccc(C)n4)cc3)c2c1	2%	x	37%	x	8
Cc1ccc(NC(=O)c2cc([N+](=O)[O-])ccc2N2CCOCC2)cc1S(=O)(=O)N1CCOCC1	-2%	67%	-17%	x	10
COc1ccc(C(=O)N2CCOC2CNC(=O)C(=O)NCc2ccccc2)cc1 (stereo not drawn)	x	x	-19%	x	-7
SMILES	AmpC inh detg	AmpC no deterg	FMDV inh	HCV inhibitor	HCMV antiviral
CC(=O)Nc1ccc(C(=O)CCl)cc1	3%	-25%	28µM*	-24%	-2
CCCCNS(=O)(=O)c1ccc2nc(SCC(=O)Nc3cccc(F)c3)[nH]c2c1	-9%	-14%	-20%	9%	-36
Cc1cc(Cl)ccc1OC(C)C(=O)N1CCCN(C(=O)C(C)Oc2ccc(Cl)cc2C)CC1 (stereo not drawn)	-10%	185%	28µM*	u	u
S=C(c1cn(CCOc2cccc3ccccc23)c2ccccc12)N1CCCC1	u	-25%	u	u	-77*
CCOC(=O)C1(CCOc2ccccc2)CCN(Cc2ccc(-n3cccn3)cc2)CC1	1%	92%	u	2.5µM*	-61*
COc1ccc(Cn2c(C(=O)O)c(CNCCc3ccco3)c3ccc(OC)cc32)cc1	6%	x	11%	x	6
CCn1c(/C=N/n2cnnc2)nc2ccccc21	u	-29%	x	13%	78
O=C(CCC1N=C2c3ccccc3N=C(SCc3ccc(F)cc3)N2C1=O)NCc1ccc(F)cc1 (stereo not drawn)	9%	x	-33%	x	28
Cc1ccc(C(OCC(O)CNCc2ccc(F)cc2)c2ccccc2)cc1 (stereo not drawn)	-15%	53%	u	8.9µM*	-102*
CCc1noc(C)c1C(=O)Nc1ccccc1N1CCOCC1	-2%	4%	-22%	3%	-5
O=C(COC(=O)c1ccc(F)cc1F)c1ccc[nH]1	-14%	-16%	1%	0%	u
COc1ccc([C@H]2Cc3cccc(O)c3C(=O)O2)cc1O	7%	-16%	21%	u	2
COc1cc2c(C(=O)N3CCN(c4ccccc4C)CC3)c(C)oc2cc1Br	u	-7%	u	11µM*	-37
Fc1ccc2[nH]c3c(Cl)ncnc3c2c1	-3%	-23%	-26%	7%	7
CCC(=O)NCCn1c(C)cc2ccccc21	u	74%	-1%	4%	x
CCCCn1c(-c2ccc(Cl)c(Cl)c2)nc2cc3[nH]c(=O)c(C(C)C)nc3cc21	u	-25%	-19%	-14%	0
CC1(C)C[C@@]2(C)CCC3=CC(=O)C=C[C@@]32O1	x	x	x	x	-26
COc1ccccc1Cc1c(C2CCCCC2)nc2c(C)cc(Br)cn12	x	x	x	x	11
Nn1c(SCC(=O)Nc2ccc3c(c2)OCCO3)nnc(CCC(=O)O)c1=O	0%	-10%	-7%	4%	16
